Test results published in ChEMBL document CHEMBL3433997, “St. Jude Leishmania screening dataset” (2016).

Legend:
Assay type in all cases: functional
[1] = target: Solute carrier family 2, facilitated glucose transporter member 1 (Homo sapiens) (UniProt P11166); experiment: ST_JUDE_LEISH: Cytotoxicity at 2uM final concentration against transgenic Leishmania Mexicana promastigotes LmGLUT1 that are glucose transport deficient and complemented with the human glucose transporter GLUT1. Activity is measured by DNA content using SYBR green in vitro
[2] = target: Hexose transporter 1 (Plasmodium falciparum) (UniProt O97467); experiment: ST_JUDE_LEISH: Cytotoxicity at 2uM final concentration against transgenic Leishmania Mexicana promastigotes LmPfHT that are glucose transport deficient and complemented with the Plasmodium falciparum hexose transporter. Activity is measured by DNA content using SYBR green in vitro
[3] = target: Glucose transporter (Leishmania mexicana) (UniProt O61059); experiment: ST_JUDE_LEISH: Cytotoxicity at 2uM final concentration against transgenic Leishmania Mexicana promastigotes LmGT2 that are glucose transport deficient and complemented with the L. Mexicana glucose transporter 2. Activity is measured by DNA content using SYBR green in vitro

Solute carrier family 2, facilitated glucose transporter member 1 (Homo sapiens), sequence (P11166 whole entry): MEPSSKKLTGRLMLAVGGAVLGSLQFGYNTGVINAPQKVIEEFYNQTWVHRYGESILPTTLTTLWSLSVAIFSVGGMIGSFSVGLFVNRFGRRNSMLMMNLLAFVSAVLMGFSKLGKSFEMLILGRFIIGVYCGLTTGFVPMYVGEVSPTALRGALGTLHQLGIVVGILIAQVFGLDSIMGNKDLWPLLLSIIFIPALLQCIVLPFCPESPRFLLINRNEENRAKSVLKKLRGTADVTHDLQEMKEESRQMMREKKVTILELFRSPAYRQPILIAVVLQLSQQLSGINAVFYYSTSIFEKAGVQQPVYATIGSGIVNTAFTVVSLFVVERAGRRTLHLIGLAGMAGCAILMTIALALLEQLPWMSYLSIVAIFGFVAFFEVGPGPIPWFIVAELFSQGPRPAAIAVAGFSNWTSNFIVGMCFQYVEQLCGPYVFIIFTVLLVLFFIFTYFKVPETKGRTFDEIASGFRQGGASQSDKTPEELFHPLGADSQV

| Structure (SMILES) | inhibition [1] | inhibition [2] | inhibition [3] |
| --- | --- | --- | --- |
| Cc1cc2c(cc1C(F)(F)F)N(C(=O)Nc1cnc(OCCN(C)C)c(C(F)(F)F)c1)CC2 | 7.92% | 6.97% | 6.3% |
| Cc1cc(N[C@@H](Cc2ccccc2)C(=O)Nc2ccccc2)nc(NCCc2ccc(F)cc2)n1 | 3.66% | 3.68% | 1.86% |
| COc1ccc2nc3cc(Cl)ccc3c(N)c2c1 | 15.8% | 10% | 3.3% |
| CCCC(C)N(Cc1ccc(C(C)(C)C)cc1)C(=O)c1cccc(OC)c1 (stereo unspecified) | -0.57% | -0.47% | -2.72% |
| CC(C)(C)c1nn(-c2ccc(Cl)cc2)c2[nH]c(=O)c(CNC3CCCC3)cc12 | 7.6% | 6.85% | 8.31% |
| CCCN1CCN(CC(O)CNC(=O)Nc2ccc(Cl)cc2)CC1 (stereo unspecified) | 2.81% | 0.64% | 4.07% |
| CC(C)Oc1cc(-c2ccc(S(C)(=O)=O)cc2)nc(N(Cc2cccc(F)c2F)Cc2cccc(F)c2F)n1 | -1.85% | 0.65% | -2.49% |
| Nc1nc(N)c2c(ccc3c2ccn3Cc2cccc(F)c2)n1 | 102% | 104% | 99.8% |
| N#Cc1cccc(NC(=O)Nc2ccc(-c3cccc(-c4nc5cc(F)ccc5[nH]4)c3)cc2)c1 | 3.67% | 1.58% | 4.18% |
| COc1ccc2nccc([C@@H](O)CN3CCC(NCc4ccc5sc(=O)[nH]c5c4)CC3)c2c1 | 1.84% | 5.11% | 1.2% |
| CCCCSc1ccc2nc(-c3c[nH]c4ccc(C#N)cc34)cn2c1 | -0.49% | 3.17% | 3.81% |
| CCNc1cc(C(=O)N[C@@H](Cc2ccccc2)[C@H](O)CN[C@@H]2CCc3ccccc32)cc(N2CCCCS2(=O)=O)c1 | 1.06% | 1.96% | 1.17% |
| Cc1ccccc1C1CCN(C2CCC(NC(=O)/C=C/c3ccc(C#N)cc3)CC2)CC1 (stereo unspecified) | 3.43% | 4.49% | 5.03% |
| CC(C)CNC(=O)CN1C(=O)C(c2ccccc2)(c2ccccc2)N=C1N | 4.76% | 4.66% | 2.29% |
| CC(C)N1CCC(N(Cc2ccc(-c3ccc(C(F)(F)F)cc3)cc2)C(=O)Cn2c(SCc3cccc(F)c3F)cc(=O)c3ccccc32)CC1 | -0.18% | 1.73% | 0.55% |
| COc1ccc2nc(-c3cc(-c4ccc(NC(=O)C(C)C)cc4)cnc3N)[nH]c2c1 | 20.8% | 40.7% | 12.9% |

| Structure (SMILES) | inhibition [1] | inhibition [2] | inhibition [3] |
| --- | --- | --- | --- |
| CC(=O)c1ccccc1OCCSc1nnc(Cc2cccs2)n1C1CCCCC1 | 1.7% | 2.09% | 1.75% |
| CN1CCC(NCc2cccc(-c3cccc(S(=O)(=O)NCc4ccccc4)c3)c2)CC1 | 4.86% | -2.65% | 2.47% |
| COc1cc(Nc2nccc(-c3c(-c4cccc(NC(=O)c5c(F)cccc5F)c4)nn4ccccc34)n2)cc(OC)c1OC | 20.8% | 24.9% | 8.03% |
| O=C(/C=C/c1ccc(Cl)c(Cl)c1)NCCCCCN1CCC(NC(=O)Nc2ccccc2F)CC1 | 0.1% | 4.13% | -0.91% |
| Cc1cc(N2CCOCC2)nc(Nc2ccc(NC(=O)c3cccc4ccccc34)cc2)n1 | 7.25% | 8.47% | 5.87% |
| CCOc1ccc(NC(=O)c2cn3nc(-c4ccc(OCC)cc4)cc3nc2C2CCNCC2)cc1 | 1.5% | 2.58% | 3.37% |
| O=c1cc(NCC2(CNCc3cn(Cc4ccccc4)c4ccccc34)CCCCC2)[nH]c2ccccc12 | 4.81% | 5.38% | 5.44% |
| O=C(Nc1ccc(Cl)cc1)c1cccc(CN2CCCN(Cc3cccc(O)c3)CC2)c1 | -0.2% | -0.04% | 0.01% |
| CCCOc1cc(Cc2cnc(N)nc2N)cc(OC)c1OC | -1.05% | -1.9% | -0.03% |
| Cc1cc(F)ccc1-c1nc(N(C)CCN(C)C(=O)N(C)c2ccccc2)nc2c1ccc(=O)n2-c1c(F)cccc1F | 2.99% | 3.18% | 9.88% |
| O=C(NC1CCN(Cc2ccccc2)CC1)c1ccc(-c2nc3cc4ccccc4cc3[nH]2)s1 | 3.9% | 2.65% | 4.03% |
| CCCCCc1cc(O)c2c(c1)OC(C)(C)C=C2C1=CCN(Cc2ccsc2)CC1 | 2.33% | 2.79% | 2.52% |
| C=CCn1c(=N)n(CC(O)c2ccc(Cl)c(Cl)c2)c2ccccc21 (stereo unspecified) | 2.79% | 3.84% | 0.9% |
| N=C(N)Nc1nc(-c2cccc(NC(=O)Cc3ccccc3)c2)cs1 | 2.29% | 4.02% | 3.44% |
| CC(C)(C)SC1SC(SC(C)(C)C)C(OC(=O)c2ccccc2)C(OC(=O)c2ccccc2)C1OC(=O)c1ccccc1 (stereo unspecified) | -0.52% | -0.69% | -0.49% |
| Cc1ccccc1C1CCN(c2ccc(C(=O)NC3CC3)cn2)CC1 | -0.44% | 1.26% | 0.57% |
